Measurements taken from PubChem BioAssay.
Calls of active or inactive are those of the source.

Key:
[1] = small molecules captured by biotinylated probe aFSTL3 – biochemical, small-molecule microarray, fluorescence 635/667, stem cell growth factor project, primary screen (AID 1064); conditions: higher = more signal;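 also: measures binding of the biotinylated anti-FSTL3 antibody to printed compounds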
[2] = binders from COS7 lysate, DM2A8 probe, primary screen, torsin A project, cell lysate, small-molecule microarray, fluorescence 635/667 (AID 1065); conditions: higher = more signal, COS7 lysate expressing mutant human TOR1A
[3] = small molecules captured by biotinylated probe aFGF2 – biochemical, small-molecule microarray, fluorescence 635/667, stem cell growth factor project, primary screen (AID 1067); conditions: higher = more signal;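 also: measures binding of biotinylated aFGF2 protein to printed compounds on slides; z-score merges feature fluorescence and signal-to-noise across triplicate slides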
[4] = small molecules captured by biotinylated probe aFGF10 – biochemical, small-molecule microarray, fluorescence 635/667, stem cell growth factor project, primary screen (AID 1071); conditions: higher = more signal;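 also: score merges 667 nm spot intensity and signal to noise from triplicate slides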
[5] = biological target: Neurogenic locus notch homolog protein 2 (Homo sapiens) (UniProt Q04721); experiment: small molecules binding Notch2 protein – biochemical, small-molecule microarray, 635 nm fluorescence, stem cell growth factors, primary screen (AID 1073); conditions: higher = more signal
[6] = biological target: Pro-neuregulin-1, membrane-bound isoform (Homo sapiens) (UniProt Q02297); experiment: small molecules binding neuregulin-1 protein – biochemical, small-molecule microarray, fluorescence 635/667, psychiatric disease protein project, primary screen (AID 1075); conditions: NRG1 binding, 635 nm fluorescence, higher = more signal;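 also: score combines 667 nm spot fluorescence with signal to noise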
Sequence of Pro-neuregulin-1, membrane-bound isoform (Homo sapiens) (Q02297 whole entry, looked up, the tested form may be a part, canonical isoform): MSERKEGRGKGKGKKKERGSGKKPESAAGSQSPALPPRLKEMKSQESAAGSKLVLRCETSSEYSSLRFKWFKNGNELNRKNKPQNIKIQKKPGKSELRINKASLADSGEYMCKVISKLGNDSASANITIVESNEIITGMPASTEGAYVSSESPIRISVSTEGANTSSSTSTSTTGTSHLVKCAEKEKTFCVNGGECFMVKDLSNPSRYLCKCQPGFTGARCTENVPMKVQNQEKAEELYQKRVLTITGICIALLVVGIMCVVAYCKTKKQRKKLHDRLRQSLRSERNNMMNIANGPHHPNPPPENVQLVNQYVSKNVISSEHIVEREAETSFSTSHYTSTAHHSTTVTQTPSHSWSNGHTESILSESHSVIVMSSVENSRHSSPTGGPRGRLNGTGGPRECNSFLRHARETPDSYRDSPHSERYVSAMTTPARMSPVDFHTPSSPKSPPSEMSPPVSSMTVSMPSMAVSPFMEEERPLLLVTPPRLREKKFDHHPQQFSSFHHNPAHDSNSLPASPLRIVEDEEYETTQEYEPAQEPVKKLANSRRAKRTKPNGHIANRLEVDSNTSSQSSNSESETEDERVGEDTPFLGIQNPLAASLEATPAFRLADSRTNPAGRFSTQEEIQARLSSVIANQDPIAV

[7] = system: Neuregulin-1 EGF-like domain; experiment: small molecules binding NRG1 EGF domain – biochemical, small-molecule microarray, 635 nm fluorescence, primary screen (AID 1081); conditions: higher = more signal;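 also: binding of the protein to compounds printed on small-molecule microarray slides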
[8] = FRG1 expression reporter modulators in myotubes – cell-based, C2C12 myotubes, firefly/Renilla luciferase, luminescence, FRG1 inhibition for FSHD, primary screen (AID 1084); conditions: FRG1 promoter luciferase, higher = more signal, called active from +8 up or from −8 down
[9] = small molecules captured by biotinylated probe aFST – biochemical, small-molecule microarray, fluorescence 635/667, stem cell growth factor project, primary screen (AID 1086); conditions: higher = more signal;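 also: score merges 667 nm fluorescence with signal-to-noise of each printed compound spot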
[10] = binders of probe aHhip on microarray, primary screen, stem cell growth factor project, biochemical, small-molecule microarray, fluorescence 635/667 (AID 1087); conditions: higher = more signal;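 also: score merges spot fluorescence at 667nm with spot signal to noise ratio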
[11] = system: PRMT1 (protein arginine N-methyltransferase 1); experiment: small molecules binding arginine methyltransferase PRMT1 – biochemical, small-molecule microarray, 635 nm fluorescence, primary screen (AID 1088); conditions: higher = more signal;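 also: binding of Prmt1 protein to compounds spotted on small-molecule microarray slides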
[12] = growth effects on S. cerevisiae YJM789 – YJM789 clinical isolate, OD600, 24 h, basal, primary screen (AID 1089); conditions: higher = more signal, called active from +8 up or from −8 down;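 also: growth of clinical yeast isolate S. cerevisiae YJM 789 seeded 1000 cells per well; test concentration not given here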
[13] = S. pombe growth modifiers, basal conditions – strain 972, OD600, 24 h, no modulator, primary screen (AID 1090);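 also: basal condition with compound alone and no growth modifier present; test concentration not given here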; conditions: S. pombe 972 growth, higher = more signal, called active from +8 up or from −8 down
[14] = budding yeast growth modifiers under rapamycin – strain BY4716, OD600, 96 h, primary screen (AID 1091); also: test concentration not given here; conditions: S. cerevisiae BY4716 + rapamycin, higher = more signal, called active from +8 up or from −8 down
[15] = biological target: Torsin-1A-interacting protein 2 (Homo sapiens) (UniProt Q8NFQ8); experiment: small molecules binding lysate-expressed LULL1 – cell lysate, human LULL1 lysate, 635/667 nm fluorescence, primary screen (AID 1092); conditions: small-molecule microarray, hLULL1 lysate binding, 635 nm fluorescence; higher = more signal;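 also: probe is lysate of COS7 cells overexpressing human LULL1; score merges per-feature 667 nm fluorescence with signal-to-noise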
Sequence of Torsin-1A-interacting protein 2 (Homo sapiens) (Q8NFQ8 whole entry, looked up): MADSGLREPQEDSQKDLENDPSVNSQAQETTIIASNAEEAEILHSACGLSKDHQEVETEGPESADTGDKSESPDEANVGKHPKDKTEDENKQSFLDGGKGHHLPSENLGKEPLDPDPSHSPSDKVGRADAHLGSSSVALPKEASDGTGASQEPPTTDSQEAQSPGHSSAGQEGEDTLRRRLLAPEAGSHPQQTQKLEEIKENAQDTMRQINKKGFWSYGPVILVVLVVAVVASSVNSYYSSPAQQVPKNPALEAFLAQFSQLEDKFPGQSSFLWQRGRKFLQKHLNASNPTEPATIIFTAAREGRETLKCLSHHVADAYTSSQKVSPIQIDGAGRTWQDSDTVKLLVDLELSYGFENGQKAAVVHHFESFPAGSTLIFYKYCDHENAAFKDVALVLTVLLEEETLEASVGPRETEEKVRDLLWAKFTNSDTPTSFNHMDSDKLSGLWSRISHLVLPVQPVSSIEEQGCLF

[16] = optical density change of DRC41 E. coli – strain DRC41, OD650, 24 h, E. coli filamentation project, primary screen (AID 1093);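 also: MC1000 strain lacking acrAB efflux and sulA so SOS filamentation is blocked; test concentration not given here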; conditions: E. coli DRC41 growth, higher = more signal, called active from +8 up or from −8 down
[17] = probe aLefty2 binding to arrayed compounds – biochemical, biotinylated probe, 635/667 nm fluorescence, primary screen (AID 1094); conditions: small-molecule microarray, higher = more signal;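 also: score merges spot fluorescence near 667 nm with spot signal-to-noise ratio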
[18] = system: Noggin (protein binding on small-molecule microarray); experiment: small molecules binding Noggin protein – biochemical, 635/667 nm fluorescence, primary screen (AID 1095); conditions: 635 nm fluorescence, higher = more signal;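 also: score merges 667 nm feature fluorescence with signal to noise over triplicate slides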
[19] = biological target: Neurogenic locus notch homolog protein 3 (Homo sapiens) (UniProt Q9UM47); experiment: small molecules binding NOTCH3 protein – biochemical, 635/667 nm fluorescence, primary screen (AID 1096); conditions: small-molecule microarray, 635 nm fluorescence, higher = more signal
Sequence of Neurogenic locus notch homolog protein 3 (Homo sapiens) (Q9UM47 whole entry, looked up): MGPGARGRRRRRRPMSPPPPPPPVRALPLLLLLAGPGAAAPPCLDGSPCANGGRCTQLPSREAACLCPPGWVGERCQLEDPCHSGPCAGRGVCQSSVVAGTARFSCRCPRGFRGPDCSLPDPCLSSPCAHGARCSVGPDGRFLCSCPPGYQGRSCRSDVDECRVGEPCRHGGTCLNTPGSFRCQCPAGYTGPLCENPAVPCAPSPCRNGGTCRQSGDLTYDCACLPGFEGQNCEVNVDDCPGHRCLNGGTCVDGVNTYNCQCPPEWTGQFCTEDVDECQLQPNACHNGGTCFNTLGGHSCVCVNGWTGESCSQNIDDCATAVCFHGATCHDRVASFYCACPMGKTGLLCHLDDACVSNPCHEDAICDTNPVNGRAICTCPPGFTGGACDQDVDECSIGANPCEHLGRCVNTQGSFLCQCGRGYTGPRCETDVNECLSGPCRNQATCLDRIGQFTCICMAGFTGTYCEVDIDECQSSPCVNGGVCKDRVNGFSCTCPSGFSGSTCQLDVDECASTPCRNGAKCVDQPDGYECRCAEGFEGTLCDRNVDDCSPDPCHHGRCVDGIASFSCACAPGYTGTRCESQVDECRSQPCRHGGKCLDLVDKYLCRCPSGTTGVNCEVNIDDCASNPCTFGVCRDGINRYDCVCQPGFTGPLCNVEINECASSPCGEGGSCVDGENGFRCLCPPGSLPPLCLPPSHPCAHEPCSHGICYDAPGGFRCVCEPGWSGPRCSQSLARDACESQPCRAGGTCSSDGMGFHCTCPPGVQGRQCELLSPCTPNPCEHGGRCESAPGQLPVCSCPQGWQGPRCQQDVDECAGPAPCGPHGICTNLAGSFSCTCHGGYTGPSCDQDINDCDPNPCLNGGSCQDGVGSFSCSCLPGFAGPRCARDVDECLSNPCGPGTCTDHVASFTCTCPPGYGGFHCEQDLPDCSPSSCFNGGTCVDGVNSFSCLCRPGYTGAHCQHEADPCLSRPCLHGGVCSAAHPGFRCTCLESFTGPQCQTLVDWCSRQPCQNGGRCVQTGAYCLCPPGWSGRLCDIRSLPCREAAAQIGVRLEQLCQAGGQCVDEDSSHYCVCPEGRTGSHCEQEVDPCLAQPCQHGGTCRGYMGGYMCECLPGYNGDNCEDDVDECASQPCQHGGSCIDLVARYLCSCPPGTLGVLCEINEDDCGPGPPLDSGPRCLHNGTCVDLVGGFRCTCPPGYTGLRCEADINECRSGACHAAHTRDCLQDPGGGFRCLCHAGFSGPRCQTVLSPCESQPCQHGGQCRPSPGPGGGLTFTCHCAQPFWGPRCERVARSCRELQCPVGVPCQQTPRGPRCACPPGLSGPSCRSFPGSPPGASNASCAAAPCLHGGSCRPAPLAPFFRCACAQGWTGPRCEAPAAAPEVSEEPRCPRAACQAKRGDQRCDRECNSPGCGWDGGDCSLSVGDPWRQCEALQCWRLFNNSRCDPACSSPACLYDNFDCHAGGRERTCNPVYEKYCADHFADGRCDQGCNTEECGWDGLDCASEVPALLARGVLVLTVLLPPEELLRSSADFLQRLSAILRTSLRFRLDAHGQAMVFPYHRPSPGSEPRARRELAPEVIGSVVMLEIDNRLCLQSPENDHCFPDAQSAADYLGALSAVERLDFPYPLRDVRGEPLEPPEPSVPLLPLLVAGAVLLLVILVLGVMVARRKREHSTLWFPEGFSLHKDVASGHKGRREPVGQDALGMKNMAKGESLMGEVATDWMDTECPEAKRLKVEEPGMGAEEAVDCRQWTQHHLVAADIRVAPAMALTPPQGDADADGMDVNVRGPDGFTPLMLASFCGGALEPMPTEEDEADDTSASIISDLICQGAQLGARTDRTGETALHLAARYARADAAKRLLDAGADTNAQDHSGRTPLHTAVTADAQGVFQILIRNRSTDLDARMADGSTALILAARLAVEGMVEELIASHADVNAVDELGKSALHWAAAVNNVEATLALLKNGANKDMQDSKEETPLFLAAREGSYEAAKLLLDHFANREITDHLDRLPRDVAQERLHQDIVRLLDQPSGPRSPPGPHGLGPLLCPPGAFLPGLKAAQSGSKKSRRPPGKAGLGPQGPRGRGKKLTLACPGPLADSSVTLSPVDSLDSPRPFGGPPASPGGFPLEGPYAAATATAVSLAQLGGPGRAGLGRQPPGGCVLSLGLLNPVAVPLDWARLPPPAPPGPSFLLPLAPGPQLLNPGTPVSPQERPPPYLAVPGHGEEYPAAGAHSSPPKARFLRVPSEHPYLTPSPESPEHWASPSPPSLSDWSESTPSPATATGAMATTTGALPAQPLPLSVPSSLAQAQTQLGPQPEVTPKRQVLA

[20] = probe aEGFR binding to arrayed compounds – biochemical, biotinylated probe, 635/667 nm fluorescence, primary screen (AID 1097); conditions: small-molecule microarray, higher = more signal;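 also: probe is a biotinylated anti-EGFR antibody binding compounds printed on slides; score combines fluorescence near 667 nm and signal to noise of each spot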

Structure (SMILES)	composite z-score [1]	composite z-score [2]	composite z-score [3]	composite z-score [4]	composite z-score [5]	composite z-score [6]	composite z-score [7]	z-score [8]	composite z-score [9]	composite z-score [10]	composite z-score [11]	z-score [12]	z-score [13]	z-score [14]	composite z-score [15]	z-score [16]	composite z-score [17]	composite z-score [18]	composite z-score [19]	composite z-score [20]
CCOC(=O)C1=C[C@@H](C(C)(C)C)N(S(=O)(=O)c2ccc(C)cc2)[C@H]1c1ccccc1Cl	0.284	0.534	0.122	0.624	1.61	1.25	1.14	-2.24 (inactive)	1.07	0.0401	1.53	0.168 (inactive)	2.3 (inactive)	2.15 (inactive)	2.61	-0.766 (inactive)	0.144	0.614	1.05	0.0522
COCC(=C=CC[C@@H](O)c1ccc(OCCO)cc1)C[C@@H](O)COCc1ccccc1	0.158	-0.187	-0.015	0.734	0.726	1.11	1.07	-1.1 (inactive)	0.543	0.111	1.55	-1.31 (inactive)	-0.979 (inactive)	-0.474 (inactive)	3.16	1.55 (inactive)	0.0282	1.43	0.964	0.049
CO[C@H]1O[C@H](CO)[C@@H](OC(=O)Nc2ccc(C(F)(F)F)cc2)[C@H](OC(=O)Nc2ccccc2-c2ccccc2)[C@H]1OC(=O)Nc1ccccc1-c1ccccc1	-0.288	1.16	0.0276	0.988	1.04	0.802	1.36	2.53 (inactive)	0.997	-0.0645	1.54	1.32 (inactive)	2.36 (inactive)	29.9 (active)	3.29	0.0918 (inactive)	0.0079	1.21	1.06	0.0108
O=C(NCCO)C1=C[C@H](Oc2ccccc2I)[C@@H](O)[C@H](NCc2ccc(F)cc2)C1	0.175	0.917	-0.145	1.38	-0.627	-0.835	-1.68	-0.766 (inactive)	-0.459	0.0722	0.517	0.0567 (inactive)	-20.5 (active)	-0.455 (inactive)	-0.992	-0.909 (inactive)	-0.212	1.66	-0.0545	-0.202
O=C1O[C@@H](c2ccccc2)[C@@H](c2ccccc2)N2[C@@H](c3ccc(O)cc3)[C@]3(C(=O)Nc4ccc(C#CC5=CCCCC5)cc43)[C@@H](C(=O)N3CCCCCCC3)[C@H]12	2.95	0.905	0.347	0.294	0.861	0.705	1.3	-1.38 (inactive)	2.44	0.271	1.54	-1.67 (inactive)	-0.604 (inactive)	0.694 (inactive)	3.44	1.09 (inactive)	1.22	1.16	1.02	0.465
C=CCC(OC(C)=O)[C@@H]1[C@@H](N(Cc2cc3ccccc3o2)C(=O)c2ccc(-c3ccccc3)cc2)c2cc(OCCCO)ccc2N1C(=O)c1ccc2ccccc2n1 (stereo not given in full)	-0.128	-0.0562	-0.128	0.0599	-0.234	0.0289	-0.464	-1.47 (inactive)	0.268	0.417	-0.766	0.806 (inactive)	0.0887 (inactive)	1.16 (inactive)	0.607	0.859 (inactive)	-0.072	0.0917	-0.781	-0.0151
CC(=O)c1ccc(C(O)C2C=CC3C(=O)NC(=O)C3N2Nc2ccc(Cl)cc2Cl)cc1 (stereo not given)	0.863	0.37	0.045	0.606	1.01	1.72	0.669	1.12 (inactive)	0.462	-0.106	-0.002	0.727 (inactive)	0.973 (inactive)	1.14 (inactive)	3	-1.08 (inactive)	0.0277	-0.742	0.424	-0.0828
CCCC[C@@H](O)C1=C(COC)Cn2c(=O)n(-c3ccccc3)c(=O)n2[C@H]1CO	-0.306	-0.191	-0.226	0.13	-0.167	-0.43	-0.336	-1.12 (inactive)	-0.292	-0.236	-0.0379	-1.48 (inactive)	-1.13 (inactive)	-0.721 (inactive)	-0.0333	2.84 (inactive)	-0.246	-0.102	-0.62	-0.203
COc1cc2c(cc1O)C(c1ccc(CN3CCCC3)cc1)N(Cc1cccc(OC(F)(F)F)c1)CC2 (stereo not given)	0.254	0.956	-0.0568	0.0247	0.473	1.56	1.27	-0.232 (inactive)	0.155	-0.0317	0.996	-26.1 (active)	-20.2 (active)	-3.95 (inactive)	3.04	-6.17 (inactive)	0.045	0.0433	0.499	0.213
CC1(C)OC[C@@]23C=C(Br)[C@@H](C[C@H]12)[C@@]1(CO1)C3=O	-0.401	0.374	-0.105	0.403	0.517	0.146	0.149	-0.468 (inactive)	0.0965	-0.0423	-0.0986	0.409 (inactive)	-1.24 (inactive)	0.125 (inactive)	-0.202	-0.665 (inactive)	-0.153	0.232	0.378	-0.109
C=CCC(OC(C)=O)[C@@H]1[C@@H](N(Cc2cccc3ccccc23)C(=O)c2ccc(-c3ccccc3)cc2)c2cc(OCCCO)ccc2N1C(=O)c1ccc2ccccc2n1 (stereo not given in full)	-0.093	0.116	-0.0158	0.0632	0.285	0.298	0.037	-0.612 (inactive)	0.386	0.28	0.929	-0.637 (inactive)	0.651 (inactive)	-0.0728 (inactive)	1.01	-0.747 (inactive)	0.157	0.37	0.296	-0.0271
CCN(CC)c1ccc(N2CC=CC34O[C@@H]5C=CCOC(=O)[C@@H]5[C@H]3C(=O)N(CCCO)[C@@H]4C2=O)cc1 (stereo not given in full)	0.515	0.15	-0.062	-0.679	-1.04	0.986	0.391	0.275 (inactive)	-0.504	0.0881	0.586	-0.6 (inactive)	-0.197 (inactive)	-0.298 (inactive)	1.57	1.6 (inactive)	-0.139	-0.927	-0.453	-0.188
CCCCC(=C=CC[C@H](O)c1ccc(OCCO)cc1)C[C@H](O)c1ccccn1	-0.199	0.342	-0.109	0.694	0.356	1.47	1.14	-0.865 (inactive)	0.763	0.0854	1.54	0.415 (inactive)	-1.18 (inactive)	-0.539 (inactive)	1.72	0.493 (inactive)	-0.0094	0.266	0.419	0.165
C=CC[C@]1(C(=O)NCCCOC)N=C(c2ccc(OCCCO)cc2)O[C@H]1c1ccccc1	0.272	-0.188	0.0823	-0.179	-0.664	1.87	1.33	0.364 (inactive)	1.04	-0.0237	0.36	-0.193 (inactive)	-0.266 (inactive)	-0.739 (inactive)	3.29	0.753 (inactive)	0.037	-0.0071	-0.0832	-0.146
O=C(NCC(F)(F)F)[C@@H]1c2ccccc2C(=O)N(CC23CC4CC(CC(C4)C2)C3)[C@H]1c1ccc(CO)cc1	-0.473	0.371	-0.0549	0.353	0.958	0.553	1.21	-3.95 (inactive)	0.195	-0.0776	1.54	-3.48 (inactive)	-1.94 (inactive)	-1.47 (inactive)	1.81	1.37 (inactive)	-0.129	1.14	1.1	-0.0902
C#CCN(C/C=C/c1ccccc1)[C@H](CO[Si](C)(C)C(C)(C)C)c1ccccc1	-0.0528	-0.0566	-0.0815	-0.284	-1.14	-0.267	-0.497	-1.27 (inactive)	-0.363	-0.0994	0.21	0.253 (inactive)	-0.121 (inactive)	0.0066 (inactive)	0.433	-0.347 (inactive)	-0.264	-0.0154	-0.091	-0.21
C=CC[C@@]12N=C(c3ccc(OCCCO)cc3)O[C@@H]1c1ccccc1N(Cc1ccccc1)C2=O	1.16	1.43	0.302	0.524	0.552	1.44	1.31	-3.36 (inactive)	2.19	0.145	1.54	-0.965 (inactive)	-1.53 (inactive)	1.86 (inactive)	3.14	1.12 (inactive)	0.145	1.72	1.08	0.0631
CC(C)(C)N1CC=CC23O[C@@H]4/C=C\CCCOC(=O)C4[C@H]2C(=O)N(CCCCCCO)[C@@H]3C1=O (stereo not given in full)	0.509	-0.342	-0.208	-0.056	-1.12	1.1	0.781	-1.09 (inactive)	-0.392	-0.0618	-0.0574	-3.01 (inactive)	-0.927 (inactive)	-0.624 (inactive)	1.24	1.42 (inactive)	-0.302	-1.19	-0.052	0.252
COCCOC(=O)N1C(=O)[C@@]2(c3cc(C#CC4(O)CCCCCC4)ccc31)[C@H](c1ccc(OCCO)cc1)N1[C@H](c3ccccc3)[C@H](c3ccccc3)OC(=O)[C@H]1[C@@H]2C(=O)N1CCCCCCC1	1.81	0.437	0.466	0.276	1.25	1.77	1.29	0.222 (inactive)	2.41	2.99	1.55	1.42 (inactive)	0.598 (inactive)	3.68 (inactive)	3.09	0.436 (inactive)	1.15	1.82	1.11	0.753
